Screening data: PubChem BioAssay, National Center for Advancing Translational Sciences (NCATS)
SNCA expr inh = inhibitors of alpha-synuclein (SNCA) gene expression; HEK-293 SNCA-luciferase knock-in, luminescence, 24 h; Potency, µM (series often up to 57.2 µM), hits mostly inhibitors; 140,000 tested, 0.17% active; AID 1671194; further: nearly all actives have a fitted effect of over 45% in size
KDM5B inhibitor = inhibitors of human KDM5B histone demethylase; Q9UGL1; KDM5B demethylase, FDH-coupled NADH fluorescence (FDH is formaldehyde dehydrogenase); Potency, µM (titrated, usually from 57.7 µM), usual class: inhibitors; 220,000 tested, 2.6% active; AID 1347165; further: nearly all actives have a fitted effect of over 70% in size
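Coupled FDH/NAD⁺ fluorescence readout. KDM5BΔAP 200 nM final; compound titration, 10 min RT preincubation; substrate mix 12.5 µM H3K4me3, 25 µM 2-OG, 50 µM Fe(II), 100 µM ascorbate, 0.25 mM NAD⁺, 0.25 U/mL FDH; ΔRFU over 30 min.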
SNCA viab count = cell viability loss counter-screen; 150,000 tested, 0.12% active; AID 1671193; HEK-293-SNCA-luc viability, GF-AFC fluorescence, 24 h; Potency, µM (highest dose often 57.1 µM), most hits filed as cytotoxic; further: nearly all actives have a fitted effect of over 30% in size
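HEK-293-SNCA-luc cells (1500/well) plated 24 h, then exposed 24 h to a dilution series; GF-AFC added 30 min at 37C, fluorescence 405/540 nm; normalised to medium-only and DMSO wells, Hill fit.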
IP6K1 inh = blocks human inositol hexakisphosphate kinase 1; Q92551; IP6K1 kinase, ADP-Glo luminescence, 2 h; active compounds read low; activity change, % (series mostly up to about 58 µM); 140,000 tested, 0.81% active; in the data active means activity change below about -25%
Target sequence (Q92551 whole entry, looked up): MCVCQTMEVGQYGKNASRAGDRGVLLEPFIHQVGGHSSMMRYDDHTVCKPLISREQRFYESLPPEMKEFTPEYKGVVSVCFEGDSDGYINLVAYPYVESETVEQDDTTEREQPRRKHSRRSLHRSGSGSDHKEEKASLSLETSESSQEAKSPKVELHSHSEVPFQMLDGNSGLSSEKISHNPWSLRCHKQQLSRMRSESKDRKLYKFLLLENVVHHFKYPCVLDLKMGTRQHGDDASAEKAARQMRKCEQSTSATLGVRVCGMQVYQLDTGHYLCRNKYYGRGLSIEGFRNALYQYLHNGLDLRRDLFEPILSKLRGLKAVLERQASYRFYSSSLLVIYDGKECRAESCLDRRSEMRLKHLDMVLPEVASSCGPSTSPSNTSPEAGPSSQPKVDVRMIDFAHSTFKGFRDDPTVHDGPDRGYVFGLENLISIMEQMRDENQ
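ADP-Glo luminescence measures ADP made by human IP6K1 during a 2 h RT reaction with ATP/IP6 (mix at 1.3 mM/130 uM); top library doses 57.5 and 19.1 uM final.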
IP6K1 inh cnf = confirmation of human IP6K1 inhibitors; recombinant IP6K1 kinase, ADP-Glo luminescence, 2 h; Potency, µM (doses to about 49 µM), hits mostly inhibitors; shares compounds with IP6K1 inh; 1,200 tested, 13% active; further: nearly all actives have a fitted effect of over 65% in size
Hits are given with their value; – = inactive; ? = inconclusive; · = no result given; ! = not confirmed by another sample; [ ] = dose if it differs, or a comment. Compounds with a hit are over-represented: about 2.8% of the library has one in this group of screens. Unless noted, the call rests on the fitted dose curve; in most records, active means well fitted curve in the direction sought with a large enough effect; inconclusive means small, poorly fitted or top-dose-only effect, or another doubt; inactive means no such curve, though single readings can be large; an effect the other way counts as inactive or inconclusive.

SMILES	SNCA expr inh	KDM5B inhibitor	SNCA viab count	IP6K1 inh	IP6K1 inh cnf
Clc1ccccc1CN1CC[C@H](c2nnc(-c3ccccc3)o2)C1	–	–	–	–	·
CC(=O)c1ccc(NC(=O)C(c2ccccc2)c2ccccc2)cc1	·	–	·	·	·
c1cc(N[C@@H]2CCNC2)nc(-c2cnc3ccc(-c4cn[nH]c4)cn23)c1	?	·	–	-38.5	?
COc1ccc(CN2CCN(S(=O)(=O)c3ccccc3)CC2)c(OC)c1	–	?	–	-49	–
CCOc1ccc(C(=O)Nc2cccc(-c3nnc4n3CCCC4)c2)cc1	–	–	–	–	·
COc1ccc(Cl)cc1-c1ccc2c(c1)C(=O)N1CCN(C(=O)CC3(CC(=O)O)CCCC3)C[C@H]1C(=O)N2	–	–	–	–	·
Cc1ccc(COC(=O)c2ccc(Cl)c(S(=O)(=O)N3CCOCC3)c2)cc1	·	–	·	·	·
O=C(C1CCCN1C(=O)C1CC1)N1CCC(c2nc3ccncc3[nH]2)C1 (stereo not drawn)	–	·	–	-26.7	–
COCCCNc1ccc(C(=O)N2CCC(CN3CCCC3=O)CC2)cn1	–	?	–	-57	–
CCc1nc2ccc(C(=O)NCc3ccc(N(C)C)cc3)cc2nc1CC	–	–	–	-25.8	–
Cc1cccc(C)c1NC(=O)CN(C)S(=O)(=O)c1ccc2[nH]c3c(c2c1)CCCC3	–	?	–	-26	–
Cc1ccc(C(=O)NCc2nnc3c(-c4nc(C5CC5)no4)cccn23)cc1F	–	?	–	–	·
COc1cc(Nc2ncc3c(n2)-c2ccc(Cl)cc2C(c2c(F)cccc2OC)=NC3)ccc1C(=O)O	–	·	–	-37!	?
CC(C)NC(=O)Cn1ccc2ccc(Cl)cc21	·	–	·	·	·
O=C1CCN(C[C@@H](O)COCc2ccccc2)c2ccc(F)cc2CN1Cc1ccccc1	·	·	·	–	·
CCCOc1ccc(C(=O)N2C[C@H](c3cccc(OC)c3)[C@@H](N)C2)cc1Cl	–	–	–	–	·
Cc1cccc(C(=O)N2CCC(Cc3nc(-c4cnccn4)no3)CC2)c1	–	–	–	-27.1	–
N#C/C(=C\c1ccc(O)c(O)c1)C(=O)Nc1ccccc1	–	·	–	·	16µM
O=C(Nc1ccc(Cl)cc1)N1CCC(CN2CCCC2)CC1	–	?	–	–	·
Cc1ccc(C2Cn3nnc(-c4noc(-c5ccc(N(C)C)cc5)n4)c3CO2)cc1 (stereo not drawn)	–	?	–	–	·
CC1=NN(c2ccccc2)C(=O)C1	–	·	–	-32.3	–
CCOC(=O)c1scc(-c2ccccc2)c1S(=O)(=O)Nc1ccccc1	·	–	·	·	·
Cc1ccc(CNC(=O)Cc2c(C)c3c(cc(C)c4c(C)coc43)oc2=O)cc1	–	–	–	-26	–
COc1cncc(Nc2cnc3ccc(-c4ccccc4)nn23)c1	–	?	–	-35.7	?
CCn1c2ccccc2c2cc(CN3CCN(Cc4ccccc4F)CC3)ccc21	–	?	–	-26.4	–
SMILES	SNCA expr inh	KDM5B inhibitor	SNCA viab count	IP6K1 inh	IP6K1 inh cnf
CCn1c(SCC(=O)O)nc2c(=O)n(C)c(=O)n(C)c21	·	–	·	·	·
COc1ccc(C(=O)c2cnc[nH]2)cc1	·	–	·	·	·
CCCCN(CC)C(=O)C1CCC(CNS(=O)(=O)c2cccc3nsnc23)CC1 (stereo not drawn)	–	–	–	-30	–
Cc1ccc2c(n1)N(C)[C@H](CO)CCN(Cc1ccccc1Cl)C2	–	?	–	–	·
CCOc1ccc2c(n1)CCN(C(=O)Cc1c[nH]c3ccccc13)C2	–	–	–[12.5 µM]	-26	–
NCC(c1ccco1)N1CCCC1 (stereo not drawn)	·	–	·	·	·
O=C(NC1CCc2nn(CC3CC3)c(=O)n2CC1)c1cc2ccccc2[nH]1 (stereo not drawn)	–	?	–	–	·
O=C(Nc1cccc(-c2nnc3n2CCCC3)c1)c1cc(-c2ccccc2)n[nH]1	–	?	–	–	·
O=C(CCc1nc(-c2ccc(Cl)cc2)no1)Nc1cccc(S(=O)(=O)NC2=NCCC2)c1	·	–	·	·	·
O=C(Nc1nc2cc3c(cc2s1)OCCCO3)c1ccc(Br)cc1F	·	–	·	·	·
Cn1c(CCC(=O)N2CCCOCC2)nc2cc(S(=O)(=O)N3CCCC3)ccc21	–	–	–	-30.5	–
O=C(c1cc(C2CC2)[nH]n1)N1CC(F)(F)C[C@H]1c1nc(C2CC2)no1	–	–	–	–	·
Cc1cccc(Oc2coc3cc(OCC(=O)OCCC(C)C)ccc3c2=O)c1	·	–	·	·	·
COCCCNC(=O)c1ccc2nccn2c1	–	·	–	–	·
O=C(Nc1nnc(N2CCCCCC2)s1)Nc1cc(F)ccc1F	–	–	–	-29	–
Cc1c(O)nc(SCC(=O)Nc2ccc(Cl)cc2Cl)n(-c2ccc(F)cc2)c1=O	–	–	–	-26.7	?
COc1ccccc1-c1ccc(C(=O)N2CCCC[C@H](N(C)C)C2)cc1	–	?	?	-31	–
CCn1c(C(=O)N(C2CC2)C2CC2)cc2c3c(ncn3C)c(Nc3cc(C)n(C)n3)nc21	–	·	?	–	–
CC1=C(C(=O)OC(C)C)C(c2ccccc2F)N2C(CC(=O)N3CCCC3)=CSC2=N1 (stereo not drawn)	–	?	–	–	·
COc1ccc(C2Cn3nnc(C(=O)N4CCN(C(=O)CCc5ccccc5)CC4)c3CO2)cc1 (stereo not drawn)	?	?	–	-25	–
Cc1c(C(=O)Nc2cccc(C(F)(F)F)c2)sc2nc[nH]c(=O)c12	–	?	–	-32	?
CC(=O)N1CCN(C(=O)C[C@@H]2C[C@@H](C(C)C)[C@H](CC#N)C=C2C)CC1	–	–	–	–	·
COc1cc(C2c3c(oc4ccccc4c3=O)C(=O)N2c2nnc(C(C)C)s2)cc(OC)c1OC (stereo not drawn)	–	–	–	-26.3	–
CCc1noc(-c2cccn3c(CNC(=O)C(C)Oc4ccccc4)nnc23)n1 (stereo not drawn)	–	?	–	–	·
O=C(NCCc1ccc(F)cc1)C(=O)NCC(c1cccs1)S(=O)(=O)c1ccccc1 (stereo not drawn)	–	–	–	-30	–
SMILES	SNCA expr inh	KDM5B inhibitor	SNCA viab count	IP6K1 inh	IP6K1 inh cnf
O=C(Nc1ccc(Cl)cc1)c1nc2c(o1)CCN(Cc1ccncc1)CC2	–	–	–	–	·
Cc1nc(SCc2csc(Cc3ccc(Cl)cc3)n2)sc1CC(N)=O	·	–	·	·	·
Clc1ccccc1-c1nc(-c2ccncc2)no1	–	·	–	-25.4	?
COc1ccc(NS(=O)(=O)c2cccc(NC(=O)Cc3n[nH]c(=O)c4ccccc34)c2)cc1	·	–	·	·	·
O=C(NCCCc1ccccc1)C12CC3CC(CC(C3)C1)C2	·	–	·	·	·
O=c1cc(C2=CCOCC2)oc2c(-c3cccc4[nH]ccc34)nccc12	–	?	?	-25	?
CCOC(=O)CCCCCNCc1ccccc1	·	–	·	·	·
COc1cccc(CNC(=O)Nc2cccc(-c3ccc(N4CCOCC4)nn3)c2)c1	?	–	–	-39	?
